The structures appear in SMILES notation. Hit rate of the full screen: of about 1,400 compounds, about 380 (27%) were called active.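 The calls were made as follows: active = mean inhibition above 50% across duplicate retests at 10 µM; inactive = the rest.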 The list shows a part of the results.

This test can be described thus: inhibition of NALP1/ASC/caspase-1 reporter signal in yeast, confirmation, NALP1 inhibitor project, S. cerevisiae, luminescence, single concentration (AID 488841).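 Also: plate controls were DMSO in galactose medium for no effect and cells in plain SD medium for full effect.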 Particulars: S. cerevisiae NALP1/ASC/Caspase-1 reporter, beta-gal luminescence; at 10 µM; hits give high values.
The term inhibition denotes the change of the read-out against control, counted positive when it falls. Regarding `COc1cc(C=O)ccc1Oc1nnnn1-c1ccccc1`, the inhibition is 35% (inactive). To `O=C(O)/C=C/C(=O)OC1CC2CCC1C2` (stereo unspecified) belongs 24.1% (inactive); to `CN(C)CCCN(C(=O)CCS(=O)(=O)c1ccccc1)c1nc2cc3c(cc2s1)OCO3`, 61.2% (active); to `FC(F)Oc1ccc(/C=N/c2c(-c3ccc(OC(F)F)cc3)nc3n2CCS3)cc1`, 31.2% (inactive). To `Cc1oc(-c2ccccc2Cl)nc1CSc1nc2c(c(=O)[nH]1)CCC2` belongs 31.5% (inactive). The figure for `Cc1cccc2sc(N(CCCN(C)C)C(=O)CCS(=O)(=O)c3ccccc3)nc12` is 69.6% (active); for `CCOc1ccc2nc(SC3CC(=O)N(c4cccc(OC)c4)C3=O)sc2c1` (stereo unspecified) it is 32.1% (inactive); for `CC(C)Cc1nnc(NC(=O)CSc2nc(N)cc(=O)[nH]2)s1` it is 23.4% (inactive). With `COc1cc(OC)nc(-n2ncc(Br)c(Br)c2=O)n1`, the inhibition is 50% (active).

Take `CCc1ccc(C(=O)NC(CC(C)C)C(=O)O)cc1` (stereo unspecified): the inhibition was 24.6% (inactive). To `Cc1c(Cl)c([N+](=O)[O-])nn1Cc1ccc(C(=O)N/N=C\c2ccccn2)o1` belongs 28.8% (inactive). The figure for `Cc1c(C(=O)NCC2COc3ccccc3O2)oc2ccc(S(=O)(=O)N3CC(C)CC(C)C3)cc12` (stereo unspecified) is 21.3% (inactive); for `O=C(Nc1cccc(O)c1)c1cc(-c2ccco2)on1` it is 74.8% (active). The figure for `CCOC(=O)c1ccc(NC(=O)c2nccnc2C(=O)O)cc1` is 18.4% (inactive); for `C/C(=N\NC(=O)Cc1csc(N2CCOCC2)n1)c1ccccc1` it is 24.6% (inactive).

As for `COc1cc(NC(=O)c2cccs2)cc(OC)c1`, the inhibition is 78.8% (active). The figure for `CCOC(=O)c1c(C)c(C(=O)NCCCOC(C)C)c(C)n1C` is 26.2% (inactive); for `O=C(NC1=NCCS1)c1ccc(Cl)s1` it is 42.9% (inactive). To `O=c1c(Br)c(N2CCCC2)cnn1-c1ccccc1` belongs 41.4% (inactive); to `Cc1ccc(NC(=O)c2cccc(S(=O)(=O)N(C)c3ccccc3)c2)cc1S(=O)(=O)N1CCOCC1`, 28.9% (inactive). The figure for `O=C(Cc1cccs1)Nc1nc(-c2ccc(F)cc2F)cs1` is 71.6% (active).

On to `Cc1ccc(OCCCCN2CCCCC2)c(Br)c1`, for which the inhibition was 41.6% (inactive). To `Cc1nc(/N=C(\N)NC(=O)N2c3ccccc3Sc3ccccc32)nc2ccccc12` belongs 44.3% (inactive); to `CCN(CC1COc2ccccc2O1)S(=O)(=O)c1ccc(C)cc1` (stereo unspecified), 39.2% (inactive).

In the case of `CCn1ncc(C(=O)Nc2cccc(Cl)c2)c1C`, the inhibition was 53.8% (active). To `Cc1ccc(S(=O)(=O)N(C(=O)c2ccncc2)c2ccc(OC(=O)c3ccncc3)c3ccccc23)cc1` belongs 28.8% (inactive); to `O=C(Cc1ccc(Cl)cc1)Oc1cccc2cccnc12`, 27.7% (inactive); to `CCCOc1ccc(C(=O)C(CN2CCCC2)c2ccccc2)cc1` (stereo unspecified), 50.8% (active). The figure for `N#C/C(=C/c1cccs1)c1nc2ccccc2[nH]1` is 89% (active); for `O=C(CSc1nc(-c2ccccc2)cs1)Nc1cccc([N+](=O)[O-])c1` it is 47.1% (inactive). To `CC[n+]1c(/C=C2\Sc3ccccc3N2C)ccc2cccc(C)c21` belongs 96.8% (active). On to `CCc1ccc(OCC(=O)Nc2ccc(CN3CCCCC3)cc2)cc1`, for which the inhibition is 48.2% (inactive). The figure for `CCSc1nnc(NC(=O)c2ccc(C)o2)s1` is 54.3% (active). The figure for `COc1ccc(N(C)C2=NS(=O)(=O)c3ccccc32)cc1` is 27.9% (inactive); for `Nc1c(Cl)ncnc1N/N=C/c1ccccn1` it is 71.3% (active). For `Cc1sc2ncnc(N/N=C/c3ccccc3O)c2c1C`, the inhibition is 40.2% (inactive). The figure for `N/C(Cc1cccs1)=N\OC(=O)COc1ccccc1Cl` is 45.7% (inactive). The figure for `Cc1cc(Nc2ccccc2)nc2cc(O)ccc12` is 84.7% (active).

With `CCOc1ccc(NC(=O)CSc2nnc(C)n2Cc2ccccc2)cc1`, the inhibition is 26.8% (inactive). To `CC(C)(C)c1ccc(/C=C/C(=O)c2ccc(NC3=NCCCS3)cc2)cc1` belongs 43.9% (inactive); to `O=[N+]([O-])c1ccc(O)c2ncccc12`, 93.5% (active). The figure for `CCCc1cc(C(=O)O)c2ccccc2n1` is 27.6% (inactive); for `COCc1cc(=O)[nH]c(/N=C(\N)Nc2cccc(C)c2)n1` it is 21.6% (inactive); for `CCOC(=O)c1ccc(N2C(=O)C=CC2=O)cc1` it is 89% (active).

As for `CCCCCOc1ccc(Br)cc1CSC(=N)N`, the inhibition was 57.2% (active). In the case of `O=C(OC1CCOC1=O)c1cc(-c2ccc(Br)cc2)nc2ccccc12` (stereo unspecified), the inhibition was 21% (inactive). The figure for `CCCCNc1nc2ccccc2[nH]1` is 20.4% (inactive); for `CCOc1ccc(/C=C/C(=O)c2ccccc2)cc1OC` it is 53.2% (active); for `COC(=O)c1ccc(C(=O)OC)c(NC(=O)CN2CCN(c3ccccc3OC)CC2)c1` it is 38.4% (inactive). In the case of `COc1ccc(C(=O)Cn2c(C(=O)/C=C/c3ccccc3)nc3ccccc32)cc1`, the inhibition was 25.8% (inactive).

As to `COC1=C(Nc2ccc(O)cc2)C(=O)c2ccccc2C1=O`, the inhibition is 32.3% (inactive). Turning to `COc1ccc(N2CCN(CCNC(=O)Nc3ccc(Cl)cc3)CC2)cc1`, the inhibition is 22.3% (inactive). Take `Cc1cccc(C)c1OCC(=O)Nn1c(=O)[nH]c2ccccc2c1=O`: the inhibition is 32.6% (inactive). The figure for `CNC(=O)c1nnsc1S(=O)c1ccc(Cl)cc1` (stereo unspecified) is 88.7% (active); for `CCC(=O)c1ccc(OCC(O)CN2CCN(c3cccc(C(F)(F)F)c3)CC2)cc1` (stereo unspecified) it is 49.5% (inactive); for `O=C(Cn1c(=O)oc2ccccc21)Nc1ccc(Cl)cc1` it is 33% (inactive). The figure for `CCCCN(C)C(=O)c1nc2ccccn2c1CNCCCn1ncc2ccccc21` is 16.4% (inactive). The figure for `CC[n+]1c(/C=C/N(C)c2ccccc2)n(-c2ccccc2)c2ccc(-c3nc4ccccc4s3)cc21` is 55.8% (active).

For `CN1CCc2cccc3c2[C@H]1Cc1ccc(O)c(O)c1-3`, the inhibition was 42.5% (inactive). For `O=C(c1ccc(Br)o1)N(c1ccccn1)C1CCCCC1`, the inhibition was 41.8% (inactive). The figure for `CN1CCN(C2=C(Cl)C(=O)N(CCc3ccccc3)C2=O)CC1` is 46.6% (inactive). The figure for `COc1ccc(CNCCC(c2ccc(F)cc2)c2ccc(OC)cc2)cc1` (stereo unspecified) is 65.8% (active); for `COc1ccc(/C=N/N2CCOCC2)cc1COc1ccc(Cl)cc1` it is 51.8% (active); for `N/C(Cc1ccc(Cl)cc1)=N\OC(=O)C1CCCCC1` it is 46.6% (inactive). To `CCCCCCC1CCC(C(=O)Nn2c(C)nc3ccccc3c2=O)CC1` (stereo unspecified) belongs 44.8% (inactive).

For the molecule `COc1ccccc1NC(=O)CCN1CCN(Cc2ccccc2)CC1`, the inhibition was 44.5% (inactive).
